# Compounds with a hit are over-represented: about 3.2% of the library has one in this group of screens.
# INS-1E GSIS act: primary screen for activators of insulin secretion dependent on glucose, INS-1E cells, GLuc reporter luminescence. INS-1E GLuc reporter insulin secretion, 2-3 h. hit rate 0.61% among 370,000. activation, % at 16.6 µM;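 active = lowest replicate activation of at least 40%, so every replicate reaches that level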;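 note: 0% = median of neutral control wells and 100% = median of IBMX positive control wells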
# rRNA inh HTS: selective bacterial rRNA inhibition in E. coli | E. coli WT GFP vs humanized-ribosome RFP mutants, fluorescence, 24 h; hits give low values; DMSO median 0, no signal -100 | GFP signal change (wild-type ribosome), % (concentration not given with the values) | hit rate 1.6% among 350,000;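 active = significant combined selectivity score with lowered wild-type GFP, culture density cut under 30%, mutant RFP and density less affected; inactive = any of these conditions unmet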
# DENV2 CPE: protects cells from dengue virus 2 cytopathic effect; DENV2-infected cells, cytopathic effect rescue, plate reader; CPE inhibition, % at 9.99 µM; hit rate 1.7% among 350,000; in the data active = CPE inhibition above about 20%, passing the limit was not always enough; inconclusive = no clear call, values can overlap the other calls; tested in BHK-21 cells;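 note: 0% = median of neutral control wells and 100% = median of positive control wells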
# ERAP1 HTS inh: inhibitors of human ERAP1 aminopeptidase; Q9NZ08; recombinant ERAP1, Leu-AMC fluorescence, 60 min; inhibition, % at 10.7 µM; hit rate 0.15% among 340,000; AID 652197;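 active = mean replicate inhibition of at least 30%, or all replicates individually reaching that 30% level; inactive = mean below 30% and not every replicate reaching it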;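 note: 0% = neutral control wells and 100% = L-leucinethiol positive control wells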
# Target sequence (Q9NZ08 whole entry, looked up): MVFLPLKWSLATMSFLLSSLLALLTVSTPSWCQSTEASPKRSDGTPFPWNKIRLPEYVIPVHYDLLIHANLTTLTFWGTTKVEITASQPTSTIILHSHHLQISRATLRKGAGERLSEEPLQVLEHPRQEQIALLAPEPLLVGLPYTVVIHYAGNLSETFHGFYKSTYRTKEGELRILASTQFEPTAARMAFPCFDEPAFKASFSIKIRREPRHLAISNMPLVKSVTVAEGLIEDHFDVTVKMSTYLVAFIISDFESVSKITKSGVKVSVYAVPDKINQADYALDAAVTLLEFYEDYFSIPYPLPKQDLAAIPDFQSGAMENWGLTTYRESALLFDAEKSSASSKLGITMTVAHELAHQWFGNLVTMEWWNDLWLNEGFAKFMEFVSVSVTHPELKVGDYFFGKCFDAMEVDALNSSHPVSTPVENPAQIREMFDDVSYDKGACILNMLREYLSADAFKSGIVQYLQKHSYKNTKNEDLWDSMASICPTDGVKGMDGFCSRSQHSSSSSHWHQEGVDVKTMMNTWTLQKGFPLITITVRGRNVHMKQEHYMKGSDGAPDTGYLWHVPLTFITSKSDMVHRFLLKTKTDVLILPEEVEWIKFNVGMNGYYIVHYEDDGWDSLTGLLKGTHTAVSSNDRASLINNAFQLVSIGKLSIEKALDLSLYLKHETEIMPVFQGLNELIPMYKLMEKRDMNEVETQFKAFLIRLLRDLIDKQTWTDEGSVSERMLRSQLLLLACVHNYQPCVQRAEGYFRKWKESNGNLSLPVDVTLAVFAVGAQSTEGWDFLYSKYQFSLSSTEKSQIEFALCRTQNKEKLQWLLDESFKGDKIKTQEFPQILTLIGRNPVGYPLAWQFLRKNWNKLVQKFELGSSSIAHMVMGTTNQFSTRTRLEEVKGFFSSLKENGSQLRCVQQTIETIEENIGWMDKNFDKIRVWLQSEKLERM
# CaV13 FRET inh: Disruptors of the CACNA1D IQ motif to Ca2+-dependent inactivation inhibitor domain association, primary screening, Förster resonance energy transfer in intact living …; hit rate 0.098% among 340,000; HEK cells, CFP/YFP FRET ICDI-IQ, plate reader, 10 min; percent FRET-ratio fall versus neutral wells; inhibition, % at 12.3 µM;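 active = mean replicate inhibition of at least 30% and at least 1% of replicates passing that level; inconclusive = only one of the two criteria is met; inactive = neither criterion is met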;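 note: 0% = median of the neutral control wells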
# PGC1a acetyl inh: modulators of PGC1a acetylation | U2OS PGC1a acetylation, AlphaScreen anti-acetyl-lysine; with virally co-expressed GCN5 acetyltransferase | inhibition, % at 15.6 µM | hit rate 0.17% among 350,000 | AID 651687;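 active = every replicate shows inhibition of at least 40%; inconclusive = mean inhibition at least 40% but some replicate below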;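 note: 0% = neutral control wells and 100% = positive control wells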
# * marks the source's active call; other numbers are inactive results; ? = inconclusive; nt = not tested or not shown; ! = not confirmed by another sample.
SMILES,INS-1E GSIS act,rRNA inh HTS,DENV2 CPE,ERAP1 HTS inh,CaV13 FRET inh,PGC1a acetyl inh
C[C@@H]1CN([C@@H](C)CO)C(=O)c2cc(N(C)C)ccc2O[C@H]1CN(C)C(=O)Nc1ccc2c(c1)OCO2,18,-1,40*,6,nt,11
CCCC(=O)N1CC2(CCN(C)CC2)c2c(n(C)c3cc(OC)ccc23)[C@@H]1CO,2,5,64*,nt,nt,-5
C/C=C/c1ccc([C@H]2[C@H](CO)N(C(=O)C3CC3)C23CN(C(=O)NC(C)C)C3)cc1,2,3,-5,3,nt,2
CC(C)Sc1nc(SCC(=O)O)c2c3c(sc2n1)COC(C)(C)C3,55*,-11,1,-1,-6,1
O=C(C1CC1)N1CC[C@H]2[C@H](CO)Nc3ccc(Br)cc3[C@H]21,0,4,27*,2,nt,1
O=C(Nc1cc(Cl)ccn1)C1(c2ccccc2)CC1(Cl)Cl (stereo unspecified),nt,-42*,?,-1,-5,1
C[C@H]1CN([C@@H](C)CO)C(=O)CCCn2cc(nn2)CO[C@@H]1CN(C)C(=O)Nc1ccc(F)cc1,251,3,44*!,-9,-4,-6
Cc1ccc(S(=O)(=O)N(C)C[C@@H]2OCCCC[C@H](C)Oc3ccc(NC(=O)Nc4ccc5c(c4)OCO5)cc3C(=O)N([C@H](C)CO)C[C@H]2C)cc1,-8,-1,1,-4,nt,-12
CCCCCCCCNS(=O)(=O)CCNCCc1ccccc1,109,-20,0,-2,-5,-6
CO[C@H]1CN(C)C(=O)c2cc(NS(C)(=O)=O)ccc2OC[C@H](C)N(Cc2ccccn2)C[C@H]1C,10,-1,nt,nt,nt,2
CCN(CC)c1nc(N)c([N+](=O)[O-])c(NCCO)n1,85*,11,-6,5,-5,nt
COc1ccccc1Oc1cn[nH]c1-c1ccc(O)cc1O,2,-21*,?,0,-4,nt
COc1ccc(NC(=O)Nc2ccc3c(c2)C(=O)N([C@H](C)CO)C[C@@H](C)[C@H](CN(C)S(=O)(=O)c2ccc(Cl)cc2)O3)cc1,1,-9,68*,1,nt,-5
CCOC(=O)c1sc2nc(-c3ccco3)c3c(c2c1N)CC(C)(C)OC3,nt,nt,nt,nt,-8,-1
O=C(Nc1ccc(OC(F)(F)F)cc1)Oc1ccccc1N1CCCCC1,9,-50*,-9,-2,-5,14
COc1ccc(-c2noc(CN3CCOCC3)n2)cc1OC,-2,nt,nt,nt,-4,4
CCCn1c(=O)c(C(=O)NNS(=O)(=O)c2ccc(C)cc2)c(O)c2ccccc21,2,-49,35*,-2,-4,0
Cc1ccc(S(=O)(=O)N(C)C[C@@H]2Oc3ncc(-c4ccccc4)cc3C(=O)N([C@@H](C)CO)C[C@@H]2C)cc1,-10,-6,-2,0,nt,-1
N#Cc1ccc(COC(=O)c2cccnc2Cl)cc1,4,-25,-2,-2,-4,8
O=C(Cc1cccnc1)N1CC(=O)N2[C@H](C1)[C@H](c1ccc(C3=CCCC3)cc1)[C@@H]2CO,-5,0,36*,0,nt,23
Cn1ncc2c(O/N=C(\N)c3ccc(C(F)(F)F)cc3)ncnc21,nt,-17*,-4,-4,-16,?
CC(=O)N(C)C[C@@H]1Oc2cc(-c3ccc(F)cc3)ccc2S(=O)(=O)N([C@@H](C)CO)C[C@H]1C,-18,-7,14,0,nt,-30
C=CCN(c1ccccc1)S(=O)(=O)c1cccc(C(=O)NCC(c2ccc(F)cc2)N2CCOCC2)c1 (stereo unspecified),-48,-10,6,0,-1,nt
C[C@H](CO)N1C[C@H](C)[C@H](CN(C)S(=O)(=O)c2ccc(Cl)cc2)Oc2ccc(NC(=O)c3ccncc3)cc2C1=O,-6,-2,-6,0,nt,-14
O=C1N[C@H](Cc2ccccc2)COCc2cnnn2CC[C@@H]1Cc1cccc(Cl)c1,0,0,nt,nt,nt,nt
SMILES,INS-1E GSIS act,rRNA inh HTS,DENV2 CPE,ERAP1 HTS inh,CaV13 FRET inh,PGC1a acetyl inh
CCOC(=O)c1csc(NC(=O)CCSc2ccccc2)n1,0,4,-2,0,-6,-4
C[C@@H]1CCCCO[C@H](CN(C)C(=O)NC2CCCCC2)[C@@H](C)CN([C@H](C)CO)C(=O)c2cc(NC(=O)Nc3ccccc3)ccc2O1,-3,-3,-6,2,nt,-12
CC(C)C#Cc1cnc2c(c1)C(=O)N([C@H](C)CO)C[C@H](C)[C@H](CN(C)C(=O)Nc1ccccc1F)O2,11,0,?,2,nt,-4
CC(=O)N(C)C[C@@H]1Oc2ccccc2C(=O)N(C)C[C@H]1C,4,-1,nt,nt,nt,nt
Cc1cc([N+](=O)[O-])ccc1N,42*,0,10,1,-6,nt
CNC[C@H]1OCCCC[C@@H](C)Oc2ccc(NS(=O)(=O)c3ccc(OC)cc3)cc2C(=O)N([C@@H](C)CO)C[C@@H]1C,6,8,nt,nt,nt,-8
CN(C)C(=O)C[C@@H]1CC[C@H](NC(=O)C2CCC2)[C@@H](CO)O1,4,4,4,-1,nt,-7
O=C(C[C@@H]1CC[C@H]2[C@@H](COC[C@@H](O)CN2C(=O)c2ccccc2)O1)N1CCc2ccccc2C1,8,3,1,0,nt,6
N#C[C@@H]1[C@H](c2ccc(C3=CCCCC3)cc2)[C@H](CO)N1C(=O)NC1CCCC1,8,-1,27*,nt,nt,nt
COC(=O)C(C)N1C(=O)S/C(=C\c2ccc(-c3ccc(C(=O)O)cc3C)o2)C1=O (stereo unspecified),-6,4,-2,57*,-5,12
CN(C)CC(=O)N1[C@H](CO)[C@@H](c2ccccc2)C12CN(CC1CCOCC1)C2,6,1,20*,-2,nt,-6
Cc1nnn(C23C[C@@H]4C[C@@H](CC(C(=O)N5CCN(c6ccccc6)CC5)(C4)C2)C3)n1,nt,-31*,8,-2,-13,-1
Cc1cccc(N2CCN(C(C(=O)NCc3ccccc3)c3ccc(F)cc3)CC2)c1C (stereo unspecified),-6,5,59*,-3,-7,nt
COc1ccc(NC(=O)Nc2ccc3c(c2)[C@@H]2C[C@@H](CC(=O)N4CCCCC4)O[C@@H](CO)[C@@H]2O3)cc1,-6,-1,3,-3,nt,26
C[C@H](CO)N1C[C@H](C)[C@H](CN(C)S(=O)(=O)c2ccc(Cl)cc2)OCCCC[C@H](C)Oc2ccc(NC(=O)CCCN(C)C)cc2C1=O,1,-12,21*,0,nt,6

# High-throughput results from PubChem.
